According to PubChem BioAssay AID1159580 (chemical genetic matrix, 2015):
Among all 5,500 compounds or so, about 2,000 (36%) were called active. Roughly 18% stayed inconclusive and do not appear here. Rule as the data show it: active = normalized growth mostly below about 0.91 (no sharp cut-off); inconclusive = no clear call, values can overlap the other calls; inactive = mostly above about 0.92. The list shows a part of the results.

Assay: chemical genetic growth profiling, strain panel (AID 1159580);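 also: tested at 20 µM; growth read once vehicle control cultures reached saturation at 30 °C; 1 = growth at the plate median or of vehicle wells; lower values mean less growth of the strain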
Conditions: growth OD
[1] = S. cerevisiae deletion strains, locus YAL040C, strain CLN3, hits give low values
[2] = S. cerevisiae deletion strains, locus YCL061C, strain MRC1 (second series), hits give low values
[3] = S. cerevisiae deletion strains, locus YDR363W, strain ESC2, hits give low values
[4] = S. cerevisiae deletion strains, locus YER002W, strain NOP16, hits give low values
[5] = S. cerevisiae deletion strains, locus YJR075W, strain HOC1, hits give low values
[6] = S. cerevisiae deletion strains, locus YMR263W, strain SAP30, hits give low values
[7] = S. cerevisiae deletion strains, locus YMR307W, strain GAS1, hits give low values
[8] = S. cerevisiae deletion strains, locus YNL153C, strain GIM3, hits give low values
[9] = S. cerevisiae deletion strains, locus YNL175C, strain NOP13, hits give low values
[10] = S. cerevisiae deletion strains, locus YNL197C, strain WHI3, hits give low values
[11] = S. cerevisiae deletion strains, locus YNL224C, strain SQS1, hits give low values
[12] = S. cerevisiae deletion strains, locus YOR083W, strain WHI5 (second series), hits give low values
[13] = S. cerevisiae deletion strains, locus YPL241C, strain CIN2, hits give low values
[14] = S. cerevisiae deletion strains, locus YAL013W, strain DEP1, hits give low values
[15] = S. cerevisiae deletion strains, locus YBR229C, strain ROT2, hits give low values
[16] = S. cerevisiae deletion strains, locus YDL101C, strain DUN1, hits give low values
[17] = S. cerevisiae deletion strains, locus YDR150W, strain NUM1, hits give low values
[18] = S. cerevisiae deletion strains, locus YEL061C, strain CIN8, hits give low values
[19] = S. cerevisiae deletion strains, locus YGR078C, strain PAC10, hits give low values
[20] = S. cerevisiae deletion strains, locus YHR030C, strain SLT2, hits give low values
[21] = S. cerevisiae deletion strains, locus YHR087W, strain rtc3, hits give low values
[22] = S. cerevisiae deletion strains, locus YJR043C, strain POL32, hits give low values
[23] = S. cerevisiae deletion strains, locus YLR039C, strain RIC1, hits give low values
[24] = S. cerevisiae deletion strains, locus YLR058C, strain SHM2 (second series), hits give low values
[25] = S. cerevisiae deletion strains, locus YLR085C, strain ARP6, hits give low values
[26] = S. cerevisiae deletion strains, locus YLR262C, strain YPT6, hits give low values
[27] = S. cerevisiae deletion strains, locus YML094W, strain GIM5, hits give low values
[28] = S. cerevisiae deletion strains, locus YMR219W, strain ESC1, hits give low values
[29] = S. cerevisiae deletion strains, locus YNL298W, strain CLA4 (second series), hits give low values
[30] = S. cerevisiae deletion strains, locus YNL322C, strain KRE1, hits give low values
[31] = S. cerevisiae deletion strains, locus YNR030W, strain Alg12, hits give low values
[32] = S. cerevisiae deletion strains, locus YPL055C, strain LGE1, hits give low values
[33] = S. cerevisiae deletion strains, locus YPR135W, strain CTF4, hits give low values
[34] = S. cerevisiae strains, strain wild type, hits give low values

Measured: normalized growth

O=S(=O)(O)C1CCNCC1
inactive: [1] 0.981 | [2] 1 | [3] 0.943 | [4] 1 | [5] 1.01 | [6] 0.997 | [7] 0.991 | [8] 1.02 | [9] 0.995 | [10] 0.995 | [11] 0.995 | [12] 0.993 | [13] 1

CN(/N=C\c1ccccc1)c1ncc(C(F)(F)F)cc1Cl
active: [20] 0.392 | [21] 0.905 | [25] 0.775
inactive: [14] 0.975 | [15] 0.949 | S. cerevisiae deletion strains, locus YCL061C, strain MRC1, hits give low values 0.989 | [16] 0.96 | S. cerevisiae deletion strains, locus YDL134C, strain PPH21, hits give low values 0.988 | [17] 0.897 | [18] 0.938 | [19] 0.934 | [22] 0.99 | [5] 0.921 | [23] 0.89 | [24] 0.953 | [26] 0.88 | [27] 0.929 | [28] 0.978 | [6] 0.99 | [8] 0.984 | [29] 0.949 | [30] 0.974 | [31] 0.89 | [32] 0.901 | [13] 1.02 | [33] 0.907 | [34] 0.98

CN1CCN(C=Nc2ncc(C(F)(F)F)cc2Cl)CC1
inactive: [14] 0.986 | [15] 1.02 | [16] 0.946 | [17] 0.974 | [18] 1.01 | [19] 0.984 | [20] 0.957 | [21] 1.07 | S. cerevisiae deletion strains, locus YJL187C, strain SWE1, hits give low values 1 | [22] 0.996 | [5] 0.989 | [23] 0.976 | [24] 0.996 | [25] 0.949 | [26] 0.995 | [27] 1.01 | [28] 1 | [6] 0.999 | [7] 1.01 | [8] 0.991 | [29] 0.975 | [30] 0.978 | [31] 1.02 | S. cerevisiae deletion strains, locus YOL006C, strain TOP1, hits give low values 0.988 | [32] 1.04 | [13] 0.994 | [33] 0.927 | [34] 0.991

CN(C(=O)CCCOc1ccc2[nH]c(=O)ccc2c1)C1CCCCC1
inactive: [14] 1.01 | [1] 0.998 | [2] 0.998 | [17] 0.99 | [3] 1 | [4] 0.989 | [6] 0.989 | [7] 1.01 | [9] 1.01 | [10] 1.02 | [11] 0.989 | [12] 0.993 | [32] 1 | [13] 0.999
